This note sets out measurements from PubChem BioAssay AID2540 (Sanford-Burnham Center for Chemical Genomics, 2010).

The structures appear in SMILES notation. Hit rate of the full screen: of about 330,000 compounds, about 4,100 (1.2%) were called active. No stated cut-off is given here; in the data, active means inhibition above about 50%; inactive means the rest. Only a selection was taken, and actives are over-represented in it overall.

Sentrin-specific protease 8 (Homo sapiens), sequence (Q96LD8 whole entry, looked up): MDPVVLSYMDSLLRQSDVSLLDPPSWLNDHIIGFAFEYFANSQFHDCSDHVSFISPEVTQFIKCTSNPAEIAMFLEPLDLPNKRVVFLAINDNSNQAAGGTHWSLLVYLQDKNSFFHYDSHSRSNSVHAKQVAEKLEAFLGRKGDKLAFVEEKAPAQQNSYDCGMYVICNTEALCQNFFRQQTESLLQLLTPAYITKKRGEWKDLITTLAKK

The test concerns the target Sentrin-specific protease 8 (Homo sapiens) (UniProt Q96LD8). The test is described as follows: SENP8 protease inhibitors, primary screen, biochemical, luminescence (AID 2540). The note with it: purified SENP8, Z-RLRGG-aminoluciferin cleavage, at 10 µM, active compounds read high.
Turning to `Cc1nn(C)cc1N1C(=O)c2cccc3c(N)ccc(c23)C1=O`, the inhibition (usually the change of the read-out against control, counted positive when it falls) is 0.391% (inactive).
On to `CCN(C(=O)CSc1nnc(-c2ccncc2)o1)c1ccccc1`, for which the inhibition is -5.88% (inactive).
In the case of `O=C(Nc1ccccc1)c1ccc2c(c1)OCO2`, the inhibition was 66.7% (active).
Regarding `Cc1nc(-c2ccc([N+](=O)[O-])cc2)c(-c2ccccc2)o1`, the inhibition was -11% (inactive).
In the case of `CCCCn1c(N)c(N(CC(C)C)C(=O)C2CSC3(C)CCC(=O)N23)c(=O)[nH]c1=O` (centres undefined), the inhibition is -4.36% (inactive).
The figure for `Cc1csc(SCC(=O)Nc2sccc2C#N)n1` is 92.7% (active); for `CC(Sc1nnc(-c2cccs2)n1C1CC1)C(=O)NCC1CCCO1` (centres undefined) it is -0.203% (inactive).
Regarding `Cn1c(Cn2nnc3ccccc32)nnc1SCC(=O)c1ccccc1F`, the inhibition is 0% (inactive).
Consider `C#CCOCCOCCOCCNc1nc(N2CCN(C(=O)[C@H](CCCN=C(N)N)n3cc(C(N)[C@@H](C)CC)nn3)CC2)nc(N2CCN(C(=O)[C@H](CO)n3cc([C@@H](N)C(C)C)nn3)CC2)n1` (some centres undefined), for which the inhibition was 5.69% (inactive).
As for `CCCCSc1nnc(-c2ccc(C)cc2)o1`, the inhibition was 33.5% (inactive).
As to `O=C(Nc1ccccc1F)c1ccc2c(c1)OCO2`, the inhibition is 65.2% (active).
For the compound `CC(=O)Oc1ccc2c(=O)oc(-c3ccc([N+](=O)[O-])cc3)nc2c1`, the inhibition is 94.9% (active).
`O=C(Nc1ccc(C(=O)O)c(O)c1)c1ccccc1`: the inhibition was 76.3% (active).
The figure for `COC(=O)C1=C(C(=O)OC)C2(OC1c1ccc(Br)cc1)C(=O)c1ccccc1C2=O` (centres undefined) is -0.809% (inactive).
The figure for `CCCCOc1ccc(-c2nnc(-c3ccco3)o2)cc1` is 64.8% (active); for `O=C(/C=C/NNC(=O)c1cccc(Br)c1)c1ccccc1` it is -1.09% (inactive).
As for `N#Cc1c(N2CCCCC2)nc(N)c2c(N)nc(SCC(=O)O)cc12`, the inhibition was 70.8% (active).
The figure for `CC(=O)NCCC(=O)Nc1nc(-c2ccc3c(c2)OCCO3)cs1` is -10.2% (inactive).
For the compound `C#Cc1ccc([C@@H]2C=C(C(=O)O)O[C@H](OCCCCO)C2)cc1`, the inhibition was -9.34% (inactive).
With `COc1cc(SC)ccc1C(=O)Nc1nc(C)cs1`, the inhibition is 97.6% (active).
As for `O=C(OCc1ccccc1F)c1ccc2c(c1)OCCO2`, the inhibition is 80.2% (active).
Consider `Cc1nn(CC(=O)Nc2ccc(C#N)cc2)c(C)c1[N+](=O)[O-]`, for which the inhibition is -9.74% (inactive).
For `O=C(CCc1nc2ccccc2c(=O)[nH]1)OCC(=O)c1cccc(Cl)c1`, the inhibition was -5.04% (inactive).
Next, `CCN(CC)S(=O)(=O)c1ccc(-c2cn3ccc(C)cc3n2)cc1`: -1.4% (inactive); `O=C(COC(=O)c1cccnc1Cl)Nc1ccc(S(=O)(=O)N2CCOCC2)cc1`: -1.74% (inactive).
`O=C(NCCCN1CCOCC1)c1cnn2c(-c3ccccc3)cc(-c3ccccc3)nc12`: the inhibition is -0.117% (inactive).
Next, `COc1cccc(/C=N\Nc2nncc(-c3ccccc3)n2)c1`: -14.9% (inactive); `Fc1ccc2nc(N3CCCCC3)sc2c1`: 72.2% (active); `O=C(/C=C/c1ccco1)NC(=S)Nc1ccccc1Br`: -6.97% (inactive).
The figure for `O=C(Nc1sc2c(c1-c1nc3ccccc3[nH]1)CCCC2)C1CC1` is -0.363% (inactive); for `CCN(CC)C(=O)CSc1ncnc2c1cnn2-c1ccccc1` it is 2.66% (inactive); for `O=C(O)Cc1ccc(NC(=O)Nc2cccc3ccccc23)cc1` it is -11% (inactive).
In the case of `N#Cc1ccc(OCc2nnc(-c3ccc([N+](=O)[O-])cc3)o2)cc1`, the inhibition is 7.85% (inactive).
As for `CC(C)(CSc1nncn1/N=C/c1ccco1)NS(=O)(=O)c1ccc(Cl)cc1`, the inhibition is -9.04% (inactive).
As to `CSCCC(NC(=O)COc1ccccc1)C(=O)OCCOc1ccc(Br)cc1` (centres undefined), the inhibition was -20.5% (inactive).
`Fc1ccc(COc2cccc(-c3n[nH]c(=S)o3)c2)cc1`: the inhibition was 26.4% (inactive).
Next, `O=C(COC(=O)c1ccccn1)NNC(=O)c1ccc([N+](=O)[O-])cc1`: -16.2% (inactive); `Clc1ccc(-n2nnnc2CN2CCCCC2)cc1Cl`: -12% (inactive); `CN1CCN(Cc2nc3cc(NC(=O)COc4ccc([N+](=O)[O-])cc4)ccc3n2C)CC1`: 0.315% (inactive).
As to `CCCn1c(C)cc(/C=C(\C#N)C(=O)OCC(=O)Nc2cc(OC)c(OC)c(OC)c2)c1C`, the inhibition is 1.35% (inactive).
Take `CC(=O)Nc1cccc(C(=O)OCC(=O)c2ccc3c(c2)OCO3)c1`: the inhibition is 67.1% (active).
With `COc1ccccc1-c1nnc(-c2ccc(F)cc2)o1`, the inhibition was 24.5% (inactive).
As for `Cc1csc(NC(=O)c2ccc(C)s2)n1`, the inhibition is -2.73% (inactive).
Take `CCOC(=O)c1ccc(Nc2cc3ccccc3c(=O)[nH]2)cc1`: the inhibition was 64.2% (active).
The figure for `Cc1nc2nc(CSc3nc4ccccc4s3)cc(=O)n2[nH]1` is -14.3% (inactive).
For `Cc1cc(OC(=O)c2ccc(OC(C)C)cc2)c([N+](=O)[O-])c(=O)[nH]1`, the inhibition is 1.33% (inactive).
For the compound `c1ccc(-n2nc3ccccc3n2)cc1`, the inhibition is -19.2% (inactive).
Take `Nc1nonc1-c1noc(-c2ccc(Br)o2)n1`: the inhibition is -7.25% (inactive).
The figure for `CN1CCN(c2ccc(NC(=O)c3ccc4c(c3)OCCO4)cc2Cl)CC1` is 3.49% (inactive); for `c1ccc(-c2cc(-c3ccccc3)[nH]n2)cc1` it is 58.4% (active).
The figure for `O=C(Nc1cccc2cccnc12)c1cccc(Cl)c1` is 8.84% (inactive).
In the case of `Cc1onc(C(=O)Nc2ccc3c(c2)OCO3)c1[N+](=O)[O-]`, the inhibition is -9.15% (inactive).
For `COC(=O)Cc1ccc(OCC(=O)NC2CCCC2)cc1`, the inhibition was -7.77% (inactive).
`O=C(Nc1cccc(Cl)c1)Nc1ccccc1NS(=O)(=O)c1cccs1`: the inhibition was 11.3% (inactive).
Regarding `CCC1Nc2ncnc(N3CCN(c4ccccc4)CC3)c2N(Cc2ccc(Cl)cc2)C1=O` (centres undefined), the inhibition is -14% (inactive).
With `CCOC(=O)C1CCN(S(=O)(=O)c2ccc3c(c2)N(C)C(=O)CC(=O)N3C)CC1`, the inhibition was 2.4% (inactive).
Turning to `O=C(c1ccco1)N1CCN(C(=O)c2cc(-c3ccccc3F)no2)CC1`, the inhibition was 3.2% (inactive).
With `O=C(Nc1c2c(nn1-c1ccc(F)cc1)CS(=O)C2)C12CC3CC(CC(C3)C1)C2` (centres undefined), the inhibition is -3.44% (inactive).
On to `Fc1ccc2nc(-c3ccccc3)nc(SCc3nnc(-c4ccccc4)o3)c2c1`, for which the inhibition was 9.5% (inactive).
With `COc1ccc(C(=O)Nc2ccc3nc(N4CCCCC4)cc(C)c3c2)cc1OC`, the inhibition is 1.68% (inactive).
Consider `O=C(Nc1ccn(Cc2ccccc2F)n1)c1ccc(COc2ccc(Cl)cc2Cl)o1`, for which the inhibition is 8.53% (inactive).
For the compound `N#C/C(=C\c1cccnc1)C(=O)Nc1ccc(SC(F)F)cc1`, the inhibition is 7.81% (inactive).
As for `O=C(O)c1ccc(OCC2CCCO2)cc1` (centres undefined), the inhibition is -8.8% (inactive).
The figure for `O=C(Nc1cc(Cl)ccc1N1CCOCC1)c1ccc(N2CCCC2=O)cc1` is 6.24% (inactive); for `COCC(C)NC(=O)COc1nncc2ccccc12` (centres undefined) it is -1.01% (inactive); for `Cc1cn(C)c(=O)n(C)c1=O` it is -18.1% (inactive).
Turning to `COc1ccc(/C=C/c2noc(-c3ccccc3OC(C)=O)n2)cc1`, the inhibition is 88.3% (active).
The figure for `CCC(C)(C)c1ccc(Oc2ccc(NC(=O)COC(=O)C3=COCCO3)cc2)cc1` is -2.31% (inactive); for `CNC(=S)Nc1ccc([N+](=O)[O-])cc1` it is -4.02% (inactive); for `Cc1ccsc1C1C(C#N)=C(N)OC2=C1C(=O)CC(C)C2` (centres undefined) it is -10.3% (inactive).
Turning to `COc1ccc(Nc2nc(-c3ccccc3)cs2)cc1`, the inhibition was 82.8% (active).
Consider `CN(C)c1nnnn1-c1ccc(Cl)cc1`, for which the inhibition was 2.64% (inactive).
Turning to `O=C(Nc1ccccc1C(=O)NCC1CCCO1)c1ccccc1F` (centres undefined), the inhibition is -12.9% (inactive).
With `COc1ccc(OC)c(NC(=O)c2cnn(-c3ccccc3Cl)c2NC(=O)c2ccco2)c1`, the inhibition is 7.71% (inactive).
Consider `CC(C)(C)c1cc(NC(=O)NN2CCOCC2)nn1-c1c(Cl)cc(Cl)cc1Cl`, for which the inhibition was 1.46% (inactive).
As for `CC(C)N(C(=O)Cn1cc(S(=O)(=O)CC(=O)N2CCOCC2)c2ccccc21)C(C)C`, the inhibition was -2.24% (inactive).
For the compound `O=C(OCC(=O)N1CCN(c2ccccc2)CC1)c1ccc([N+](=O)[O-])s1`, the inhibition was 58.1% (active).
Take `COc1ccc(-n2nnnc2-c2nc3ccccc3s2)cc1`: the inhibition was 50.3% (active).
On to `COc1cc(C(=O)OC2CCOC2=O)c([N+](=O)[O-])cc1OC` (centres undefined), for which the inhibition is -2.98% (inactive).
On to `Fc1ccccc1-c1cc2cc3c(cc2cn1)OCO3`, for which the inhibition was 70.8% (active).
`c1ccc(CCc2nc(-c3ccncc3)no2)cc1`: the inhibition was -9.99% (inactive).
The figure for `Oc1c(Cl)cc(Cl)c(Cl)c1Cc1c(O)c(Cl)cc(Cl)c1Cl` is 28.5% (inactive).
For `CC(=O)Nc1ccccc1NC(=O)c1cc(C)cc(C)c1`, the inhibition is -8.13% (inactive).
Next, `COc1ccc(C(=O)Nc2nc(-c3ccc(S(=O)(=O)N4CCOCC4)cc3)cs2)cc1`: -0.876% (inactive); `Cc1oc(-c2cccc(Cl)c2)[n+]([O-])c1C`: -7.45% (inactive); `CCOc1ccc(C(=O)CCN2CCOCC2)cc1`: -4.08% (inactive).
For the compound `CCOCCc1nn2c(=O)cc(CSCC(=O)Nc3cccc(C)c3C)nc2s1`, the inhibition is -0.564% (inactive).
For `O=C(NC(=S)N1CCCCC1c1cccnc1)c1ccccc1` (centres undefined), the inhibition is -8.93% (inactive).
In the case of `COC(=O)c1ccc(C)c(NC(=O)C2CC(=O)N(C3CCCC(C)C3C)C2)c1` (centres undefined), the inhibition was -6.55% (inactive).
`CC(C)Cn1c(SCC(=O)Nc2ccc(Cl)cc2F)nc(O)cc1=O`: the inhibition was 0.222% (inactive).
The figure for `O=C(NCCc1ccco1)C(=O)NCCC1CCCCN1S(=O)(=O)c1ccccc1` (centres undefined) is 2.72% (inactive); for `O=C1c2ccccc2C(=O)N1CCC#Cc1ccc2cc(C3(O)CCCCC3)oc(=O)c2c1` it is -2.91% (inactive).
`COc1ccc(-c2csc(NC(=O)COC(=O)Cc3ccc(Cl)cc3Cl)n2)cc1`: the inhibition is 2.3% (inactive).
On to `COC(=O)c1ccc(Sc2ccc(F)cc2)c(N)c1`, for which the inhibition was -1.32% (inactive).
In the case of `CCCCCc1ccc(-c2ccc(OCC)cc2)nc1`, the inhibition was -5.58% (inactive).
Next, `Cc1ccc(OCc2nc3ccccc3n2C)cc1`: 51.5% (active); `C[C@H](NC(=O)c1ccccc1Cl)C(=O)OCC(=O)N1CCN(c2ccccc2)CC1`: 2.29% (inactive); `CCCC(=O)Nc1cccc(NC(=S)NC(=O)C(C)Oc2ccc(Cl)cc2Cl)c1` (centres undefined): -4.44% (inactive).
For the compound `CC1(C)CC(=O)C(C=NCCN2CCN(C(=S)Nc3cccc(Cl)c3)CC2)=C(O)C1`, the inhibition is 0.407% (inactive).
